# Compound activity from PubChem.
# AmpC no deterg: inhibitors of E. coli AmpC beta-lactamase without detergent; P00811; AmpC nitrocefin hydrolysis, absorbance 480 nm, 0.0001% Triton; Potency, µM (top dose mostly 57.1 µM), inactives show at the top dose activity change, negative = inhibition, hits mostly inhibitors; 330,000 compounds, 0.52% hits; AID 485341;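 note: plate controls were no compound for no effect and no enzyme for full effect; nearly all actives have a fitted effect of over 20% in size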
# Target sequence (P00811 whole entry, looked up): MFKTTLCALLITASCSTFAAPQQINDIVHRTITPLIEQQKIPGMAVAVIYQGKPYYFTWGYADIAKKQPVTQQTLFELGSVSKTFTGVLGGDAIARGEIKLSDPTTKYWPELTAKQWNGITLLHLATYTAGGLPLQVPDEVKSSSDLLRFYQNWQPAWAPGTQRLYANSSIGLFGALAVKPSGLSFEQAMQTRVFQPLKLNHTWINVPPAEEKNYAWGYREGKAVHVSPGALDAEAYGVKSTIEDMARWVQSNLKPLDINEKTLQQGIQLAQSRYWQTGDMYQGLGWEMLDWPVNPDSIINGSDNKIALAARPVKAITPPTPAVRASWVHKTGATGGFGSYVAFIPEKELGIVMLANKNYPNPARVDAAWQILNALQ
#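 AmpC (5.3 nM in the dispensed reagent) in 20 mM phosphate pH 7.0 with 0.01% (detergent screen) or 0.0001% Triton X-100 was preincubated with compounds for 15 min at room temperature. Nitrocefin was then added from an 800 uM solution, and hydrolysis was followed at 480 nm.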
# AmpC inh detg: blocks E. coli AmpC beta-lactamase in detergent assay | AmpC hydrolysis of nitrocefin, absorbance 480 nm, 0.01% Triton | Potency, µM (titrated, usually from 114 µM), for the others: top-dose activity change, negative = inhibition, usual class: inhibitors | 370,000 compounds, 0.041% hits;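 note: 0% = no-compound wells and -100% = no-enzyme wells; nearly all actives have a fitted effect of over 25% in size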
#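 AmpC (5.3 nM in the dispensed reagent) in 20 mM phosphate pH 7.0 with 0.01% (detergent screen) or 0.0001% Triton X-100 was preincubated with compounds for 15 min at room temperature. Nitrocefin was then added from an 800 uM solution, and hydrolysis was followed at 480 nm.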
# Sm TGR inh: blocks Schistosoma mansoni thioredoxin glutathione reductase; purified TGR, DTNB reduction, TNB absorbance 405 nm; Potency, µM (series often up to 114 µM), for the others: at the top dose activity change, negative = inhibition, usual class: inhibitors; 360,000 compounds, 3% hits; AID 485364; note: nearly all actives have a fitted effect of over 60% in size
#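 First, TGR (20 nM dispensed) and NADPH were mixed with compound. Second, a 15 min room-temperature incubation followed. Third, further NADPH and then DTNB were added to start the reaction. Finally, TNB absorbance was monitored kinetically.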
# An asterisk follows results filed as active; u = inconclusive; x = no result shown; [ ] = remark or other dose. An excerpt weighted towards active compounds, which were near 3.3% of everything screened. Calls come from the whole dose curve; as a rule, active = well fitted curve in the direction sought with a large enough effect; inconclusive = small, poorly fitted or top-dose-only effect, or another doubt; inactive = no such curve, though single readings can be large; an effect the other way counts as inactive or inconclusive. Unless noted, % is set by controls: 0 for no effect and ±100 for the full control effect; potency is the fitted concentration of half-maximal effect.
SMILES,AmpC no deterg,AmpC inh detg,Sm TGR inh
Cc1ccc(S(=O)(=O)N2CCN(C(=O)COc3ccc(-c4nnco4)cc3)CC2)cc1,16%,-2%,7%
O=C(N/N=C/C(Cl)=C/c1ccc([N+](=O)[O-])cc1)C(=O)Nc1ccccc1C(=O)O,-58%,1%,14µM*
COCCn1c(-c2ccc(OC)cc2)nc2oc3cc(OC)ccc3c(=O)c2c1=O,0%,-18%,5%
CSCCC(NC(=O)COc1ccccc1)C(=O)N(C)Cc1cccc(F)c1 (configuration not stated),4%,u,3%
O=C(Cn1c2ncccc2c(=O)n1-c1ccccc1)Nc1ccc(F)c(F)c1,x,5%,41%
CCCOc1ccccc1N1C(=O)CC(N(O)c2ccccc2)C1=O (configuration not stated),10%,1%,-14%
c1cncc(CNc2ncnc3ccc(-c4ccco4)cc23)c1,-22%,-5%,8.9µM*
Cc1c(N/C=C/C(=O)c2cccs2)c(=O)n(-c2ccccc2)n1C,36%,-15%,45µM*
CC(=O)c1ccc(NC(=O)Nc2sc(NS(=O)(=O)c3ccccc3)nc2C)cc1,-49%,-3%,35µM*
Cc1c(/C=N/NC(=O)CNc2ccccc2)c2ccccn2c1C(=O)c1ccc(Cl)cc1,2.5µM*,0%,-7%
N#CC1=C2SCN(Cc3ccccc3)CN2C(=O)CC1c1cccs1 (configuration not stated),-43%,-9%,-35%
CN(C)S(=O)(=O)c1cccc(NC(=S)N2CCc3ccccc32)c1,-30%,u,u
CCn1ccc(C(=O)NC2C(=O)N3C(C(=O)O)=C(C)CSC23)n1 (configuration not stated),-6%,-6%,4%
CC1=C(Nc2ccc(C(=O)O)cc2)C(=O)c2ccccc2C1=O,-24%,-13%,22µM*
Cc1ccccc1NC(=O)CSc1nc2c(c(-c3ccco3)c1C#N)CCCC2,-6%,-20%,0%
Cc1nc(N2CCCC2)ncc1C(=O)NCc1ccc(Cl)cc1,x,-9%,0%
Cc1cccc(NC(=O)C(=O)NCC(c2ccc3c(c2)OCO3)N2CCN(c3ccccc3)CC2)c1 (configuration not stated),x,3%,17%
Cc1cc(C)c2c(CCl)cc(=O)oc2c1,-20%,-1%,10µM*
COc1ccccc1N1CCN(Cc2cc(Br)c(O)c3ncccc23)CC1,-17%,-15%,3.2µM*
O=C(NCc1ccccc1)c1ccc(CS(=O)(=O)c2c(Cl)cccc2Cl)o1,x,-15%,-4%
CCC(C)(C)n1nnnc1C(c1ccccc1)N1CCN(C2CCCC2)CC1 (configuration not stated),-15%,-3%,-7%
CCOc1ccccc1-c1nc(CN2CCN(C(=O)c3ccco3)CC2)c(C)o1,76%,-12%,u
CN1C(=O)/C(=C/c2ccc(Cl)s2)C(=O)NC1=S,-34%,-11%,7.9µM*
CC(=O)Nc1ccc(S(=O)(=O)N2CCN(C(=O)C3COc4ccccc4O3)CC2)cc1 (configuration not stated),5%,2%,1%
COc1cc(NC(=O)C2CCN(S(=O)(=O)c3c(C)noc3/C=C/c3ccccc3F)CC2)cc(OC)c1OC,x,14%,0%
SMILES,AmpC no deterg,AmpC inh detg,Sm TGR inh
CCCN(Cc1cccs1)C(=O)Nc1cc(Cl)ccc1C,x,11%,4%
CCn1c(C(=O)N2CCC(C(=O)N3CCN(c4cc(C)ccc4C)CC3)CC2)cc2sccc21,x,-3%,-3%
O=C(Nc1ccc(Br)cc1)c1cccc(C(=O)Nc2ccc(Br)cc2)c1,x,1%,-5%
CN1CC(C(=O)O)Cc2c1ccc1ccccc21 (configuration not stated),-19%,-7%,20µM*
COc1ccccc1NC(=O)CSc1nnc(-c2ccccn2)n1Cc1ccco1,21%,u,40µM*
COc1ccccc1CN1CC(C(=O)NCc2nc3ccccc3n2C)CCC1=O (configuration not stated),43%,4%,5%
CCCC[C@]12Cc3cc(OC)c(OC)cc3C(O1)C1=C(O2)C(=O)c2ccccc2C1=O,-14%[11.4 µM],u,u
COCCNc1oc(-c2cccs2)nc1S(=O)(=O)c1ccc(C)cc1,-4%,1%,-2%
CC(C)c1nnc(NC(=O)CCCCCN2C(=O)C3C4C=CC(C4)C3C2=O)s1 (configuration not stated),16%,u,7%
Cc1ccc(-c2cc(C(=O)N3CCN(S(=O)(=O)c4ccc(Br)cc4)CC3)[nH]n2)c(C)c1,x,6%,5%
CCOC(=O)c1cc2c(=O)n3ccccc3nc2n(Cc2ccco2)c1=NC(=O)c1cccc(C)c1,x,4%,-31%
COc1cccc(-c2noc(-c3cc(C(C)C)[nH]n3)n2)c1OC,x,5%,2%
O=C(OCC(=O)N1CCc2ccccc21)[C@@H]1CC(O)CN1S(=O)(=O)c1ccccc1[N+](=O)[O-] (some centres not stated),24%,x,x
COc1ccccc1N(O)C1CC(=O)N(c2ccc(F)cc2)C1=O (configuration not stated),-15%,2%,3.5µM*
CC/C(=N\NC(=O)c1ccc(Br)cc1)c1ccccc1,-19%,3%,x
C=CCn1c(O)c(N=O)c2ccccc21,-10%,-5%,10%
O=[n+]1c2c(n([O-])c3cc(Cl)ccc31)CCCC2,-23%,-1%,-25%
Cc1ccc(C)c(N2CCN(C(=O)Cn3ncc4c(=O)oc5ccccc5c43)CC2)c1,x,-8%,8.9µM*
CC(C)c1ccc(NC(=O)C2Cc3ccccc3N2C(=O)c2ccccc2)cc1 (configuration not stated),x,5%,22%
CCN(CC)S(=O)(=O)c1ccc(OC)c(NC(=O)c2ccc([N+](=O)[O-])cc2)c1,-7%,-2%,-7%
O=C(Cc1cccc2ccccc12)Nc1c(F)cccc1F,-16%,2%,1%
Cc1cc2c(cc1S(=O)(=O)Nc1cccc(C)c1C)n(C)c(=O)c(=O)n2C,-25%,-2%,-10%
CC(C)(C)c1cc(CN2CCCCC2)cc(C(C)(C)C)c1O,-11%,1%,45µM*
O=C(NC(=S)N1CCCCC1CO)c1cc(Br)ccc1Cl (configuration not stated),-15%,0%,-2%
Cc1ccc(O)c(NC(=O)COCc2cc(-c3ccco3)on2)c1,x,-7%,-4%
SMILES,AmpC no deterg,AmpC inh detg,Sm TGR inh
Cc1cc(/C=C2\C(=O)NC(=O)N(c3ccc(F)cc3)C2=O)c(C)n1-c1ccc(C(=O)O)cc1,-19%,-11%,-35%
NC(=O)C1CCN(c2c([N+](=O)[O-])cc(C(F)(F)F)cc2[N+](=O)[O-])CC1,18%,-5%,17%
O=c1c2ccccc2sc2nc(C3CCCCC3)n(Cc3ccco3)c(=O)c12,-24%,0%,10µM*
CCOC(=O)C1(Cc2ccccc2)CCN(Cc2cc(OC)c3c(c2)OCO3)CC1,49%,-4%,0%
COc1ccccc1/C=C/c1nc(S(=O)(=O)c2ccccc2)c(N(C)C)o1,-19%,-12%,10µM*
Cc1ccc(S(=O)(=O)N2CCSC2C(=O)O)cc1 (configuration not stated),-15%,u,1%
N#C/C(=C\c1cc(Cl)c(OCc2ccc(Cl)cc2)c(Cl)c1)C(N)=O,-36%,-12%,0%
COc1ccc(CN2CCN(c3nc4ccccc4s3)CC2)cc1,-3%,-4%,5%
COc1ccc(S(=O)(=O)N2CCN(C(=O)/C=C/c3ccco3)CC2)cc1,-9%,-2%,8.9µM*
